# Data from the supplement of paper PMC8728848.
# The sample as a whole holds a higher share of the strongest signals than the screen did.
# B1: PhypaEULS3 (Physcomitrella patens) (protein)
# chain: MLPVRLHCKADPNFNLAAVPGQGPVMVPFSPNDDFQVWYKDVTMSTRVKDETGSSAFSLINKATGQALRHAPEDLAQCLLADYDSNALDQTVLWTMSEDMGQGYCCIRLASQITRNLDVFRGDKKSGGVKEGSPVITFAWKKQDNQIWKMITAILEQKLISEEDLNSAVDHHHHHH
# Experiments:
# Test in all cases: glycan array binding signal (z-score within array); higher = stronger binding
# Conditions in all cases: glycan notation: IUPAC condensed, linker removed
# [1] = target: Fuc(a1-2)Gal(b1-4)GlcNAc(b1-3)Gal(b1-4)GlcNAc(b1-2)Man(a1-3)[Fuc(a1-2)Gal(b1-4)GlcNAc(b1-3)Gal(b1-4)GlcNAc(b1-2)Man(a1-6)]Man(b1-4)GlcNAc(b1-4)GlcNAc
# Method in brief: (§1)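 Arrays were curated from the Consortium for Functional Glycomics database, 3228 in total, and kept only where the protein sequence was available. Binding is expressed as a within-array Z-score. This score was averaged across arrays of the same protein sequence at different concentrations or buffers and across linkers, and negative values can be read as non-binding.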
# [2] = target: Fuc(a1-2)Gal3S(b1-4)GlcNAc
# Method in brief: as §1
# [3] = target: Fuc(a1-2)Gal6S(b1-3)GlcNAc6S
# Method in brief: as §1
# [4] = target: Fuc(a1-2)[GalNAc(a1-3)]Gal(b1-3)GlcNAc(b1-6)GalNAc
# Method in brief: as §1
# [5] = target: Fuc(a1-3)[Gal(b1-4)]GlcNAc(b1-6)[Gal(b1-3)GlcNAc(b1-3)]Gal(b1-4)Glc
# Method in brief: as §1
# [6] = target: Fuc(a1-3)[Gal(b1-4)]GlcNAc6S
# Method in brief: as §1
# [7] = target: Gal(a1-3)Gal(b1-3)GlcNAc(b1-6)GalNAc
# Method in brief: as §1
# [8] = target: Gal(a1-3)Gal(b1-4)GlcNAc(b1-3)GalNAc
# Method in brief: as §1
# Gal(b1-3)GlcNAc(b1-2)Man = target: Gal(b1-3)GlcNAc(b1-2)Man
# Method in brief: as §1
# [9] = target: Gal(b1-3)GlcNAc(b1-6)Gal(b1-4)GlcNAc
# Method in brief: as §1
# Gal(b1-3)GlcNAc6S = target: Gal(b1-3)GlcNAc6S
# Method in brief: as §1
# [10] = target: Gal(b1-3)[Neu5Ac(a2-6)]GalNAc
# Method in brief: as §1
# Gal(b1-4)Glc6S = target: Gal(b1-4)Glc6S
# Method in brief: as §1
# Gal(b1-4)GlcNAc(b1-2)Man = target: Gal(b1-4)GlcNAc(b1-2)Man
# Method in brief: as §1
# [11] = target: Gal(b1-4)GlcNAc(b1-2)[Gal(b1-4)GlcNAc(b1-6)]Man(a1-6)[GlcNAc(b1-4)][Gal(b1-4)GlcNAc(b1-2)Man(a1-3)]Man(b1-4)GlcNAc(b1-4)GlcNAc
# Method in brief: as §1
# [12] = target: Gal(b1-4)GlcNAc(b1-3)Gal(b1-3)GalNAc
# Method in brief: as §1
# [13] = target: Gal(b1-4)GlcNAc(b1-3)Gal(b1-4)GlcNAc(b1-3)Gal(b1-4)GlcNAc(b1-3)Gal(b1-4)GlcNAc(b1-2)Man(a1-3)[Gal(b1-4)GlcNAc(b1-3)Gal(b1-4)GlcNAc(b1-3)Gal(b1-4)GlcNAc(b1-3)Gal(b1-4)GlcNAc(b1-2)Man(a1-6)]Man(b1-4)GlcNAc(b1-4)[Fuc(a1-6)]GlcNAc
# Method in brief: as §1
# [14] = target: Gal3S(b1-4)[Fuc(a1-3)]Glc6S
# Method in brief: as §1
# [15] = target: Gal3S(b1-4)[Fuc(a1-3)]GlcNAc6S
# Method in brief: as §1
# Gal4S6S(b1-4)GlcNAc = target: Gal4S6S(b1-4)GlcNAc
# Method in brief: as §1
# Gal6S(b1-3)GlcNAc6S = target: Gal6S(b1-3)GlcNAc6S
# Method in brief: as §1
# [16] = target: GalNAc3S(b1-4)[Fuc(a1-3)]GlcNAc
# Method in brief: as §1
# GalNAc4S6S(b1-4)GlcNAc = target: GalNAc4S6S(b1-4)GlcNAc
# Method in brief: as §1
# Glc(a1-4)Glc = target: Glc(a1-4)Glc
# Method in brief: as §1
# Glc(b1-6)Glc = target: Glc(b1-6)Glc
# Method in brief: as §1
# GlcA(b1-3)Gal = target: GlcA(b1-3)Gal
# Method in brief: as §1
# [17] = target: GlcNAc(a1-4)Gal(b1-4)GalNAc
# Method in brief: as §1
# [18] = target: GlcNAc6S(b1-3)Gal(b1-4)GlcNAc
# Method in brief: as §1
# Kdn(a2-6)Gal(b1-4)GlcNAc = target: Kdn(a2-6)Gal(b1-4)GlcNAc
# Method in brief: as §1
# [19] = target: Man(a1-2)Man(a1-2)Man(a1-6)[Man(a1-3)]Man
# Method in brief: as §1
# [20] = target: Man(a1-2)Man(a1-3)[Man(a1-2)Man(a1-6)]Man(a1-6)[Man(a1-2)Man(a1-2)Man(a1-3)]Man
# Method in brief: as §1
# [21] = target: Man(a1-2)Man(a1-6)[Man(a1-3)]Man(a1-6)[Man(a1-2)Man(a1-2)Man(a1-3)]Man(b1-4)GlcNAc(b1-4)GlcNAc
# Method in brief: as §1
# [22] = target: Man(a1-3)[Man(a1-6)]Man(a1-6)[Man(a1-3)]Man(b1-4)GlcNAc(b1-4)GlcNAc
# Method in brief: as §1
# [23] = target: Man(a1-3)[Man(a1-6)]Man(b1-4)GlcNAc(b1-4)GlcNAc
# Method in brief: as §1
# [24] = target: Neu5Ac(a2-3)Gal(b1-3)GlcNAc(b1-2)Man
# Method in brief: as §1
# [25] = target: Neu5Ac(a2-3)Gal(b1-3)[GlcNAc(b1-6)]GalNAc
# Method in brief: as §1
# [26] = target: Neu5Ac(a2-3)Gal(b1-3)]Neu5Ac(a2-3)Gal(b1-4)]GlcNAc
# Method in brief: as §1
# [27] = target: Neu5Ac(a2-3)Gal(b1-4)GlcNAc(b1-3)Gal(b1-4)GlcNAc(b1-3)Gal(b1-4)GlcNAc
# Method in brief: as §1
# [28] = target: Neu5Ac(a2-3)Gal(b1-4)GlcNAc(b1-6)GalNAc
# Method in brief: as §1
# Neu5Ac(a2-3)GalNAc = target: Neu5Ac(a2-3)GalNAc
# Method in brief: as §1
# [29] = target: Neu5Ac(a2-6)Gal(b1-4)GlcNAc(b1-2)Man(a1-6)[Man(a1-3)]Man(b1-4)GlcNAc(b1-4)GlcNAc
# Method in brief: as §1
# [30] = target: Neu5Ac(a2-6)Gal(b1-4)GlcNAc(b1-3)Gal(b1-3)GlcNAc
# Method in brief: as §1
# [31] = target: Neu5Ac(a2-6)Gal(b1-4)GlcNAc(b1-3)Gal(b1-4)GlcNAc(b1-3)Gal(b1-4)GlcNAc
# Method in brief: as §1
# [32] = target: Neu5Ac(a2-6)Gal(b1-4)GlcNAc(b1-3)Gal(b1-4)GlcNAc(b1-3)GalNAc
# Method in brief: as §1
# [33] = target: Neu5Ac(a2-6)Gal(b1-4)GlcNAc(b1-3)GalNAc
# Method in brief: as §1
# [34] = target: Neu5Ac(a2-6)Gal(b1-4)GlcNAc(b1-6)[Gal(b1-3)GlcNAc(b1-3)]Gal(b1-4)Glc
# Method in brief: as §1
# [35] = target: Neu5Ac(a2-6)GalNAc(b1-4)GlcNAc
# Method in brief: as §1
# [36] = target: Neu5Ac(a2-8)Neu5Ac(a2-3)Gal(b1-3)GalNAc(b1-4)[Neu5Ac(a2-3)]Gal(b1-4)Glc
# Method in brief: as §1
# [37] = target: Neu5Ac(a2-8)Neu5Ac(a2-3)[GalNAc(b1-4)]Gal(b1-4)Glc
# Method in brief: as §1
# [38] = target: Neu5Ac(a2-8)Neu5Ac(a2-8)Neu5Ac
# Method in brief: as §1
# Neu5Gc(a2-6)GalNAc = target: Neu5Gc(a2-6)GalNAc
# Method in brief: as §1
binder,measurement,setting,value
B1,glycan array binding signal (z-score),[1],0.946
same,glycan array binding signal (z-score),[2],-0.262
same,glycan array binding signal (z-score),[3],3.08
same,glycan array binding signal (z-score),[4],0.713
same,glycan array binding signal (z-score),[5],2.22
same,glycan array binding signal (z-score),[6],-0.239
same,glycan array binding signal (z-score),[7],0.611
same,glycan array binding signal (z-score),[8],3.21
same,glycan array binding signal (z-score),Gal(b1-3)GlcNAc(b1-2)Man,0.702
same,glycan array binding signal (z-score),[9],1.01
same,glycan array binding signal (z-score),Gal(b1-3)GlcNAc6S,1.42
same,glycan array binding signal (z-score),[10],-0.203
same,glycan array binding signal (z-score),Gal(b1-4)Glc6S,0.095
same,glycan array binding signal (z-score),Gal(b1-4)GlcNAc(b1-2)Man,1.11
same,glycan array binding signal (z-score),[11],-0.969
same,glycan array binding signal (z-score),[12],2.27
same,glycan array binding signal (z-score),[13],-0.557
same,glycan array binding signal (z-score),[14],0.258
same,glycan array binding signal (z-score),[15],2.66
same,glycan array binding signal (z-score),Gal4S6S(b1-4)GlcNAc,-0.245
same,glycan array binding signal (z-score),Gal6S(b1-3)GlcNAc6S,4.14
same,glycan array binding signal (z-score),[16],-0.804
same,glycan array binding signal (z-score),GalNAc4S6S(b1-4)GlcNAc,2.6
same,glycan array binding signal (z-score),Glc(a1-4)Glc,-0.811
same,glycan array binding signal (z-score),Glc(b1-6)Glc,-1.38
same,glycan array binding signal (z-score),GlcA(b1-3)Gal,-1.49
same,glycan array binding signal (z-score),[17],-1.15
same,glycan array binding signal (z-score),[18],1.26
same,glycan array binding signal (z-score),Kdn(a2-6)Gal(b1-4)GlcNAc,0.671
same,glycan array binding signal (z-score),[19],0.733
same,glycan array binding signal (z-score),[20],-0.367
same,glycan array binding signal (z-score),[21],2.25
same,glycan array binding signal (z-score),[22],-0.185
same,glycan array binding signal (z-score),[23],0.192
same,glycan array binding signal (z-score),[24],-0.422
same,glycan array binding signal (z-score),[25],3.83
same,glycan array binding signal (z-score),[26],0.062
same,glycan array binding signal (z-score),[27],0.343
same,glycan array binding signal (z-score),[28],2.29
same,glycan array binding signal (z-score),Neu5Ac(a2-3)GalNAc,-0.098
same,glycan array binding signal (z-score),[29],-0.347
same,glycan array binding signal (z-score),[30],0.4
same,glycan array binding signal (z-score),[31],0.398
same,glycan array binding signal (z-score),[32],0.528
same,glycan array binding signal (z-score),[33],0.678
same,glycan array binding signal (z-score),[34],0.339
same,glycan array binding signal (z-score),[35],0.235
same,glycan array binding signal (z-score),[36],-0.561
same,glycan array binding signal (z-score),[37],-0.005
same,glycan array binding signal (z-score),[38],-0.561
same,glycan array binding signal (z-score),Neu5Gc(a2-6)GalNAc,2.46
